The list is not random: actives were taken first. Their share in the collection is about 2.2%.
Myeloid diff MLP: promotes myeloid progenitor differentiation | ER-HoxA9 myeloid progenitors, lysozyme-GFP differentiation, flow cytometry | calls only at 10 µM | actives 1% (n = 360,000);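 active means normalized GFP-positive differentiation at or above the plate's own cutoff, the solvent-only control mean plus 3 SD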;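 further: cells exposed to compound for four days before flow analysis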
hiPSC survival: hiPSC single-cell survival enhancement; ATPlite luminescence; 100% = ROCK inhibitor wells, 0% = DMSO; survival enhancement, % at 20 µM; actives 0.044% (n = 360,000); in the data active means survival enhancement above about 18%;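 further: cells exposed to compounds for 16 hours before the ATP read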
beta cell repl: inducers of beta-cell replication in MIN6 cells; MIN6 cells proliferation, ATPlite luminescence, 48 h; cells starved in 0.2% serum; 100% = growth in 10% serum; proliferation, % at 10 µM; actives 0.29% (n = 330,000);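 active means compounds whose signal lies at least 3.5 SD above the mean of all wells on their plate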;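 further: 0% = DMSO-treated cells in low-serum medium and 100% = 10% serum control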
Cardio protect: myocardial damage modulation in H9c2 cells; H9c2 cardiomyocytes, H2O2 injury protection, ATPLite, 2 h; protection from H2O2 cell death, % at 20 µM; actives 0.63% (n = 360,000);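 active means compounds giving at least 50% protection of heart cells from peroxide-induced death in the single-dose screen, raw or plate-pattern-corrected value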;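 further: 0% = DMSO wells with peroxide and 100% = DMSO wells without peroxide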
ABCB6 inh MLPCN: human ABCB6 transporter inhibition; K562-ABCB6 porphyrin accumulation, flow cytometry, 1 h; active compounds read low; fluorescence ratio to DMSO, % at 10 µM; actives 0.19% (n = 360,000); AID 602162;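 active means fluorescence ratio to DMSO below 75%, the collection mean minus 3 SD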;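 further: signal is porphyrin accumulated inside mitochondria; 100% equals median channel fluorescence of DMSO control wells; lower ratio means ABCB6 inhibition with less porphyrin fluorescence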
Target sequence (Q9NP58 whole entry, looked up): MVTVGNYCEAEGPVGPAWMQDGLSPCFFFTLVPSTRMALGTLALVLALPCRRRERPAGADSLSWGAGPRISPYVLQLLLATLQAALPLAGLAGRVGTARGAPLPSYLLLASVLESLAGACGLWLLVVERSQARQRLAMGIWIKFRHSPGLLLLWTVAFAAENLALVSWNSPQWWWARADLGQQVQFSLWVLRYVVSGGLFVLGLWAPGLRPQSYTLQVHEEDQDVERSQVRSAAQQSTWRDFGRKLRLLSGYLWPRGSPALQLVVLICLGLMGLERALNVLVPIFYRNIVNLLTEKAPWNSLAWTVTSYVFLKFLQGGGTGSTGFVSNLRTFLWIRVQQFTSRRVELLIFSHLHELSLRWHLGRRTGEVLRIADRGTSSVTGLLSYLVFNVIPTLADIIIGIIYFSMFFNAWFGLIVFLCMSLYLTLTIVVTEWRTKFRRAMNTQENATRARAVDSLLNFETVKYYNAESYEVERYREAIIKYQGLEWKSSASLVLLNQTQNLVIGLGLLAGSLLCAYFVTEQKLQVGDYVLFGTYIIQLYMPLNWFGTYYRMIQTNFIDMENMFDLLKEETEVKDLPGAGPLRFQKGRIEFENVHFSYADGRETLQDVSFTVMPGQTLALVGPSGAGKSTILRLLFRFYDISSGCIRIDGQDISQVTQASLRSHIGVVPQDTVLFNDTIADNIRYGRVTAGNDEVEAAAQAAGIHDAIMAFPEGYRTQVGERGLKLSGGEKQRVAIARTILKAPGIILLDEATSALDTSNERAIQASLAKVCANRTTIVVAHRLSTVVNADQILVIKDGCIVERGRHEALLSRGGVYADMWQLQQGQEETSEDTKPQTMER
Myeloid diff CP1: myeloid differentiation induction. actives 2% (n = 2,300). ER-HoxA9 myeloid progenitors, GFP/Mac1 double-positive flow. shares compounds with Myeloid diff MLP. AID 651706. calls only;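 active means share of green or green-and-red cells above 9 and 9% in run 1 or 4 and 3% in run 2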
GFP autofluor: counter-screen for myeloid differentiation promoters: compound fluorescence. shares compounds with Myeloid diff MLP. ER-HoxA9 myeloid progenitors, no estrogen, GFP autofluorescence flow cytometry; vehicle wells 0%, positive control 100%. fluorescence response, % (no concentration beside the values). actives 7.4% (n = 2,300). AID 651707;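 active means over 5% cells positive for green fluorescent reporter, or over 2% positive for both it and APC stain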;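 further: range taken on the double positive population between DMSO and positive control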
* hit, by the source's call; i = inactive; ? = inconclusive; · = no result shown; + = active, no number.

SMILES	Myeloid diff MLP	hiPSC survival	beta cell repl	Cardio protect	ABCB6 inh MLPCN	Myeloid diff CP1	GFP autofluor
COc1cccc(C2c3[nH]c4ccccc4c3CCN2CCCn2cccn2)c1 (configuration not stated)	i	-0.2	-1.6	0.9	101.0	·	·
CN1CCc2c(OCC(=O)N3N=C(c4cccs4)CC3c3ccc(F)cc3)cccc2C1=O (configuration not stated)	i	0.6	-2.8	-4.9	106.0	·	·
COc1ccccc1Nc1nc2c(s1)CCC2	i	-1.7	-2.8	-14.3	99.0	i	0.4
CCc1nonc1NC(=O)COc1ccc(Cl)c(C)c1	i	0.7	-4.4	-2.0	102.0	i	0.0
O=C1NC(=O)c2cc(Br)cc3cccc1c23	i	-0.3	1.4	36.3	96.0	·	·
C[C@H]1CN([C@@H](C)CO)C(=O)c2cc(NC(=O)NC3CCCCC3)ccc2O[C@H]1CN(C)C(=O)Nc1ccc(C(F)(F)F)cc1	i	8.4	-4.5	-3.5	103.0	i	0.0
COc1ccc(C(C(=O)NC(C)(C)C)N(CCc2ccc(OC)c(OC)c2)C(=O)CCC(=O)Nc2cc(C)on2)cc1 (configuration not stated)	i	-0.4	0.0	2.5	96.0	·	·
CC(C)CN(C(=O)COC(=O)C12CC3CC(CC(C3)C1)C2)c1c(N)n(Cc2ccccc2)c(=O)[nH]c1=O	+	0.3	-7.5	-21.3	98.0	i	9.5*
COCC(=O)N(C)C[C@H]1Oc2ncc(C#C[C@H](C)O)cc2C(=O)N([C@@H](C)CO)C[C@H]1C	+	-2.2	·	0.5	102.0	i	0.0
COc1cc(C=C(c2nc3ccccc3s2)c2nc3ccccc3s2)ccc1O	i	-2.0	-6.2	-3.3	122.0	·	·
CCN(CC)S(=O)(=O)c1ccc2oc(SCC(=O)Nc3cc(C)on3)nc2c1	+	-0.4	-7.3	18.1	94.0	i	0.7
COc1ccc(C2C(C(=O)Nc3cccnc3)=C(C)Nc3nc(-c4cccs4)nn32)cc1 (configuration not stated)	i	-0.4	0.3	11.6	99.0	i	0.9
COC(=O)c1c(C)oc(C)c1S(=O)(=O)NCc1cccs1	i	0.3	-3.1	4.6	98.0	·	·
COC(=O)c1cc(OC)c(OC)cc1NC(=O)Nc1ccc(OC)cc1	i	0.5	-2.8	5.7	100.0	·	·
O=C1CCC(C(=O)NCCCn2ccnc2)N1 (configuration not stated)	i	-1.0	-0.1	-0.2	101.0	·	·
NC(=O)c1ncn([C@@H]2O[C@H](CNCc3cc(Br)ccc3OCc3ccccc3)[C@@H](O)[C@H]2O)n1	i	1.0	·	13.3	98.0	·	·
Cc1cccc2sc(NC(=O)C3CCCN(S(=O)(=O)c4cccc5nonc45)C3)nc12 (configuration not stated)	i	-1.4	0.0	10.8	107.0	·	·
O=C(c1ccco1)N1CCCC(c2nc3c(nnn3Cc3ccc(F)cc3)c(=O)[nH]2)C1 (configuration not stated)	i	1.8	-1.3	3.2	93.0	·	·
COc1ccc(C(=O)NC(=S)Nc2cccc(S(=O)(=O)N3CCOCC3)c2)cc1	i	-0.3	-1.4	-4.3	88.0	i	0.0
O=C(C[C@H]1C/C=C/CC[C@H](Cc2ccc(F)cc2)C(=O)O[C@H](c2ccccc2)CNC1=O)NCCO	i	-0.9	-1.8	-2.7	97.0	·	·
CCN1CCN(c2ccc(S(=O)(=O)N3CCCCC3)cc2NC(=O)/C=C/c2ccc(Cl)cc2)CC1	+	-0.2	·	3.9	98.0	i	16.2*
Cc1cc(C)nc(NC2=NCC(=O)N2c2ccc(F)c(Cl)c2)n1	i	4.3	5.1	10.2	102.0	·	·
COc1cc(NC(=O)c2noc3c2CCCC3)c(OC)cc1Cl	i	0.7	-0.9	-0.9	96.0	·	·
CCN(CC(=O)N(CC(C)C)c1c(N)n(CC(C)C)c(=O)[nH]c1=O)Cc1nc2ccccc2c(=O)[nH]1	i	-0.6	-4.8	8.3	95.0	·	·
C=CC[C@H](CC(=O)N(CCO)Cc1ccccc1)C(=O)N[C@@H](COC(=O)[C@@H](CC=C)Cc1ccc(F)cc1)Cc1c[nH]c2ccccc12	i	-0.7	-5.0	-13.7	97.0	i	0.0
SMILES	Myeloid diff MLP	hiPSC survival	beta cell repl	Cardio protect	ABCB6 inh MLPCN	Myeloid diff CP1	GFP autofluor
CC(OC(=O)c1snc(C(=O)NC2CCCCC2)c1N)C(=O)NC(C)(C)C (configuration not stated)	i	-0.2	-1.4	-19.6	90.0	·	·
CC(/C=N/NC(=O)c1cccnc1)=C\c1ccco1	i	0.8	0.6	-3.8	104.0	i	0.0
O=C(O)c1ccccc1N/N=C/c1c(Sc2nnnn2-c2ccccc2)nc2ccccn2c1=O	+	-0.1	-3.6	-4.8	222.0	+	1.9
OC[C@H]1OC(O)[C@@H](O)[C@@H](O)[C@@H]1O (some centres not stated)	i	-0.2	-5.8	5.1	105.0	·	·
O=C(CNC(=O)c1ccc(=O)[nH]c1)Nc1ccc(F)c(F)c1	+	0.2	0.7	1.9	94.0	i	0.5
COc1ccc(/C=N\NC(=S)SCN2C(=O)C3CCC(C)(C2=O)C3(C)C)cc1 (configuration not stated)	i	-1.4	-1.4	5.5	87.0	·	·
CCC1(C)NC(=O)N(CC(=O)Nc2sc3c(c2C(N)=O)CCC3)C1=O (configuration not stated)	i	-1.5	-2.1	4.2	103.0	·	·
CCN(C(=O)CN1CCc2ccccc21)c1c(N)n(Cc2ccccc2)c(=O)[nH]c1=O	i	3.5	-0.2	4.1	100.0	i	0.2
O=c1cc(N2CCN(c3ccccc3Cl)CC2)[nH]c(=O)n1Cc1ccc(F)cc1	?	0.4	-2.5	-0.5	98.0	·	·
COCCCN1C(=O)C(=O)/C(=C(/O)c2ccc(OC(C)C)cc2)C1c1ccncc1 (configuration not stated)	i	-1.0	-3.4	6.8	96.0	i	0.2
O=C(NCc1ccccc1)C1=C[C@@H](c2csc3ccccc23)C[C@@H](OCc2ccc(CO)cc2)O1	+	0.9	-7.5	-5.0	91.0	i	0.0
CNc1ccc(S(=O)(=O)NCC(=O)NCCCc2ccccc2)cc1[N+](=O)[O-]	i	-0.2	-6.3	-2.1	104.0	·	·
COc1cc(CCC(=O)N2CCN(c3ccc(N4CCOCC4)nn3)CC2)cc(OC)c1OC	·	·	-1.5	·	·	·	·
Cc1cccc(N/C=C/C(=C(C#N)C#N)N(C)C)c1	·	0.5	-0.5	6.7	103.0	·	·
CCC(C)Nc1nc(OCC(F)(F)F)nc(OCC(F)(F)F)n1 (configuration not stated)	i	-0.2	0.1	-3.1	96.0	·	·
CCOc1ccccc1C1N=C(c2ccc(OC)cc2)CC(c2ccccc2O)N1 (configuration not stated)	i	-0.8	-6.8	-12.5	95.0	·	·
CC(C)CC1C(=O)N(Cc2cn(CC3CCCCC3)nn2)CCS(=O)(=O)N1Cc1ccc(-c2ccncc2)cc1 (configuration not stated)	i	4.0	·	7.6	101.0	i	0.0
COc1cc(/C=N/NC(=S)NCCN2CCOCC2)cc(OC)c1OC	i	-2.3	0.2	25.5	95.0	·	·
Cc1ccccc1OCc1nnc(SCCN2CCCC2)n1-c1ccccc1	+	1.7	0.2	7.5	106.0	i	0.2
O=C(Nc1ccc2nc(-c3ccco3)c(-c3ccco3)nc2c1)NC1CC1	i	-1.1	-1.2	5.8	93.0	·	·

Bioassay records: PubChem, several laboratories
